Measured values from PubChem BioAssay (NCI).
Where “and” joins values, the source holds several entries; their conditions need not be identical. Identical values can stand only once. Compounds without any hit were thinned out: in the full panel of roughly 83,000, 20% have a hit.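 The test compound was applied at a single concentration to cells in 96-well plates for 48 hours, and percent growth was recorded.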 Calls of active or inactive are those of the source. The calls were made as follows: active = growth percent below 10; inactive = the rest.

system: MDA-MB-468 breast; assay: NCI-60 one-dose screen, 48 h (100 = growth as untreated, 0 = no growth, -100 = all killed); details: 10 µM unless noted

SMILES | growth
Cc1cc(C)c(NC(=O)c2sc3nc4c(cc3c2N)C(=O)CCC4)c(C)c1 | -27.2% (active)
COc1cc2nc(-c3ccc(C(F)(F)F)cc3)cc(OCCN3CCC(O)CC3)c2cc1OC | 81.1% (inactive)
Cc1ccc(N2C(=O)C=CC2=O)cc1 | -25.2% (active)
O=S(=O)(Nc1ccc(Cl)c(Cl)c1)c1ccc(-c2cnc(C3CC3)o2)cc1 | 7.72% (active)
Nc1c(S(=O)(=O)O)cc(Br)c2c1C(=O)c1ccccc1C2=O | 102% (inactive) and 107% (inactive)
CCN1CCN(C(=O)[C@@]2(C)CC[C@]3(C)CC[C@]4(C)C(=CC(=O)[C@@H]5[C@@]6(C)CC[C@H](OC7C[C@@H](O)[C@@H](O)C(C)O7)C(C)(C)[C@@H]6CC[C@]54C)[C@@H]3C2)CC1 (stereo not given in full) | 16.9% (inactive)
Oc1[nH]c2ccc(Cl)cc2c1/C=c1/ccc2c(c1)N=C(c1ccc(C(F)(F)F)cc1)N=2 | 52.5% (inactive)
FC(F)(F)c1cc(CNc2nc(Cl)ncc2Br)cc(C(F)(F)F)c1 | 64.7% (inactive)
O=C(CSc1nnc(-c2cccs2)n1-c1ccccc1)Nc1ccccc1F | 67.1% (inactive)
CCCCCCCCCCCCSC(=NC)NC | -9.65% (active) and 32.3% (inactive)
Cn1ncc2c(Nc3ccc(Br)cc3)nc(Nc3ccc(Br)cc3)nc21 | 51.4% (inactive)
Cc1ccc(N(CC2=NCCN2)c2cccc(O)c2)cc1 | 93.3% (inactive)
Cc1ccc(N=CNN=C(N)N)cc1 | 100% (inactive)
CC(=O)O[C@@]12CO[C@@H]1C[C@H](O)[C@@]1(C)C(=O)[C@H](O)C3=C(C)[C@@H](OC(=O)[C@H](O)[C@@H](NC(=O)OC(C)(C)C)c4ccccc4)C[C@@](O)([C@@H](OC(=O)c4ccccc4)C12)C3(C)C (stereo not given in full) | 3.09% (active)
COc1ccc(NC(=O)c2ccc(Cl)cc2Cl)cc1 | 96.5% (inactive)
NC(=S)N/N=C(/CCN1CCCC1)CC(C1=C(O)C2=CCCCC2OC1=O)c1ccccc1 (stereo not given) | 17.9% (inactive)
CCCCc1ccc(Nc2ccc(Nc3ccc(CCCC)cc3S(=O)(=O)O)c3c2C(=O)c2ccccc2C3=O)c(S(=O)(=O)O)c1 | 112% (inactive)
CCOC(=O)C1(C)CCCC1N (stereo not given) | 99.2% (inactive)
O=S1(=O)CC(Br)C(Br)C1 (stereo not given) | 37% (inactive) and 75.6% (inactive)
Cc1ccc(C(=O)c2ccc(CC(=O)N=Nc3c(O)[nH]c4ccc(Br)cc34)n2C)cc1 | 96.6% (inactive)

SMILES | growth
COc1ccc(/C=C(\C#N)n2nnc3cc(F)c(F)cc32)c(OC)c1OC | 35.3% (inactive)
COc1cccc(C2C3=C(COC3=O)N(CCO)c3cc4c(cc32)OCCO4)c1 (stereo not given) | -52.9% (active)
C#CCOc1ccc2ncnc(Nc3cccc(NC(=O)C=C)c3)c2c1 | 41.6% (inactive)
COc1ccc(-c2cn3c(-c4ccc(OC)cc4)cnc3c(Oc3ccc4c(C)cc(=O)oc4c3)n2)cc1 | 43.9% (inactive)
COc1ccc(C(=O)N2c3ccccc3Sc3ccccc32)c(OC)c1 | 0.159% (active)
O=C1NC(=O)C(c2ccccc2)(c2ccccc2)N1Cc1cn(-c2c3ccccc3nc3ccccc23)nn1 | 38.2% (inactive)
CCCCCc1cc[n+](CC(=O)c2ccc(Cl)cc2)cc1 | 65.9% (inactive)
Cc1cc(C)c(NC(=O)c2sc3nc4c(cc3c2N)CCCC4)c(C)c1 | 47.9% (inactive)
CC1CN(CCO)CC(C)O1 (stereo not given) | 108% (inactive)
COc1cc(/C=N/OC(=O)Nc2ccccc2)cc(OC)c1OC | 105% (inactive)
NC(=S)c1csc(CCNC(=O)c2ccccc2)n1 | 109% (inactive)
NC(N)=N/N=C/c1ccc(Cl)cc1 | 44% (inactive)
COC1=C(C)C(=O)c2c(c(CCCl)c3n2CCC3O)C1=O (stereo not given) | 91.5% (inactive)
Cc1cc(C)c2c(n1)sc1c(Nc3ccc(Cl)cc3Cl)ncnc12 | 16.9% (inactive)
CC1(C)CCCC2=C1C(=O)N(SC(Cl)(Cl)Cl)C2=O | 79.6% (inactive)
O=C(Nc1cnn2ccc(N3CCC[C@@H]3c3cc(F)ccc3F)nc12)N1CC[C@H](O)C1 | 88.7% (inactive)
COc1cc(/C=N/NC(=O)c2cnn3c2NC(c2ccccc2)C3)cc(OC)c1OC (stereo not given) | 62.8% (inactive)
CCCCCCCC[Si](OCC)(OCC)OCC | 97.5% (inactive)
CCCCCCCCCCCCCCCCNC(=O)Nc1ccc(C)c(NC(=O)NCCCCCCCCCCCCCCCC)c1 | 101% (inactive)
COc1cc(C(=O)NNC(=O)c2ccccc2C(=O)O)cc(OC)c1OC | 48.6% (inactive)
